Compound activity: PubChem BioAssay, several laboratories
Only some compounds are listed: those with a hit (about 4.6% of all), similar ones and a draw of the others.
TIM10 inh – inhibits growth of TIM10 yeast strain; inhibition, % at 10 µM; 330,000 tested, 1.4% active; S. cerevisiae TIM10 strain growth, BacTiter-Glo luminescence, 24 h;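 active means inhibition of 40% or more at the single tested concentration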;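 further: wild-type TIM10 isogenic control strain grown at permissive 25 °C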
NLRP3 yeast inh – blocks the NALP3 inflammasome reconstituted in yeast; Yeast reconstituted NLRP3/ASC/caspase-1, beta-gal luminescence, 24 h; inhibition, % at 10 µM; 330,000 tested, 0.39% active; AID 2825;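 active means inhibition of 50% or more; inactive means inhibition below 50%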;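 further: plate controls were induced DMSO wells for no effect and uninduced yeast grown without galactose for full effect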
PfHsp90 yeast 2 – inhibits growth of yeast expressing Plasmodium falciparum Hsp90; S. cerevisiae expressing PfHsp90, BacTiter-Glo ATP, 48 h; yeast lacking PDR1 and PDR3 efflux regulators; inhibition, % at 9.4 µM; 310,000 tested, 0.32% active;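 active means every replicate shows inhibition above about 80%, whatever the replicate mean, limit read from the data; inconclusive means mean inhibition reaches the set limit but some replicate falls short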;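 further: 0% = DMSO neutral controls and 100% = 20 µM radicicol positive controls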
tim23-1 inh – inhibits growth of tim23-1 mutant yeast; 330,000 tested, 1.3% active; S. cerevisiae tim23-1 growth, BacTiter-Glo luminescence, 24 h; AID 463212; inhibition, % at 20 µM;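 active means growth inhibition of the mutant yeast at or above 50%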;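 further: temperature-sensitive mutant grown at 25 °C; plate controls were DMSO-treated mutant yeast for no effect and medium wells lacking yeast for full effect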
tim10-1 inh – tim10-1 yeast growth inhibition; S. cerevisiae tim10-1 ts strain growth, BacTiter-Glo, 24 h; inhibition, % at 20 µM; 330,000 tested, 2.2% active; AID 463190;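 active means inhibition of at least 40%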;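 further: mutant grown at 25 °C; 0% = DMSO wells with yeast and 100% = wells holding no yeast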
SKKanGAS inh – inhibitors of SKKanGAS S. pyogenes growth in kanamycin (SK-promoter or general growth effect) | BacTiter-Glo, 6 h | inhibition, % at 7.5 µM | 300,000 tested, 1.3% active;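 active means mean replicate score, as percent of positive control median, at least 50; inconclusive means mean below 50 but one replicate at or above 50; inactive means mean and every replicate below 50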;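 further: strain carries kanamycin resistance gene driven by streptokinase promoter and grows in 40 µg/ml kanamycin; loss of luminescence reflects streptokinase promoter inhibition or plain growth inhibition; 0% = median of DMSO wells and 100% = positive control at its reference dose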
tim10-1 confirm – confirmation of tim10-1 mutant yeast growth inhibitors | shares compounds with tim10-1 inh | S. cerevisiae tim10-1 ts strain growth, BacTiter-Glo, 24 h | inhibition, % at 20 µM | 7,400 tested, 56% active | AID 463213;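 active means inhibition of yeast growth at or above a set limit in either of two repeat tests at 20 µM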;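 further: tim10-1 mutant grown at permissive 25 °C to find synthetic lethal compounds; 0% = DMSO yeast wells and 100% = medium wells without yeast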
tim10 confirm – confirmation of TIM10 yeast growth inhibitors. shares compounds with TIM10 inh. S. cerevisiae tim10 strain growth, BacTiter-Glo luminescence, 24 h. inhibition, % at 10 µM. 4,600 tested, 63% active. AID 463215;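 active means inhibition of yeast growth at or above a set limit in either of two replicates at 10 µM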;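 further: this counterscreen used the strain with wild-type TIM10; 0% = yeast with DMSO and 100% = medium wells lacking yeast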
tim23-1 confirm – tim23-1 yeast growth inhibition, confirmed; shares compounds with tim23-1 inh; S. cerevisiae tim23-1 growth, BacTiter-Glo luminescence, 24 h; inhibition, % at 20 µM; 4,400 tested, 83% active;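 active means inhibition above about 39% in either of two replicate wells at 20 µM, limit read from the data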;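 further: temperature-sensitive tim23-1 mutant grown at 25 °C; 0% = DMSO wells with yeast and 100% = medium wells without yeast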
Starred values were filed as active, the others as inactive; ? = inconclusive; nt = not tested or not shown.

SMILES	TIM10 inh	NLRP3 yeast inh	PfHsp90 yeast 2	tim23-1 inh	tim10-1 inh	SKKanGAS inh	tim10-1 confirm	tim10 confirm	tim23-1 confirm
Cc1ccc(C(=O)Oc2cc(N)n(S(=O)(=O)c3ccc(F)cc3)n2)cc1	44.7*	10.2	-33.6	51.8*	49.1*	-0.2	34.1*	49.4*	42.7*
O=S(=O)(/N=C(\Sc1ccc(Cl)cc1)c1ccccc1)c1ccccc1	34.4	3.8	-5.4	55.3*	44.9*	2.6	40.0*	nt	81.2*
CCN(CC)/C(Sc1ccccc1)=C(\C(Cl)=C(Cl)Cl)[N+](=O)[O-]	46.3*	0.7	3.4	51.2*	44.1*	-0.4	35.1*	18.9	50.5*
CN1/C(=C\C(=O)Nc2ccc(F)cc2)C(C)(C)c2ccccc21	47.6*	5.3	9.8	67.9*	45.4*	7.4	48.8*	-20.6	71.6*
CCOc1cccc(N(C(=O)CNC(=O)c2ccco2)C(C(=O)NCC2CCCO2)c2ccccc2)c1 (stereo unspecified)	-8.5	5.6	-3.6	14.4	1.3	0.0	nt	nt	nt
CC(C)N1C2OC(C3OC4C(O3)N(C(C)C)S(=O)(=O)N4C(C)C)OC2N(C(C)C)S1(=O)=O (stereo unspecified)	89.4*	1.3	nt	54.8*	60.4*	-10.7	71.2*	87.7*	29.0
O=c1c2c([N+](=O)[O-])cc([N+](=O)[O-])cc2nc2ccccn12	36.5	9.3	2.2	85.5*	41.7*	6.8	67.8*	nt	87.2*
Cn1cc(SCC(=O)Nc2ccc3c(c2)OCO3)c2ccccc21	4.2	9.6	-41.2	26.3	25.2	-5.3	nt	nt	nt
CCOc1ccc2nc(NC(=O)C3(C)CC3(Br)Br)sc2c1 (stereo unspecified)	25.1	24.5	-2.0	73.6*	49.5*	20.2	40.4*	nt	38.0*
COc1ccc(-n2nc(C#N)c(Cl)cc2=O)cc1	31.3	-41.3	-205.9	60.8*	46.9*	nt	30.3	nt	48.0*
CCN(CC)c1ccc(/C=C/c2ccc3ccc(OC)cc3[n+]2CC)cc1	31.4	26.4	32.1	67.5*	73.2*	24.9	67.8*	nt	58.4*
CC(CCN1CCN=C1Nc1ccccc1)c1ccccc1 (stereo unspecified)	1.5	7.6	0.1	2.5	-25.4	0.0	nt	nt	nt
O=c1[nH]c(CSc2ncn[nH]2)nc2ccccc12	-23.1	10.4	11.2	2.4	-7.4	-6.4	nt	nt	nt
O=C(CCC(=O)N1CCCC1)Nc1ccc(Cl)c(Cl)c1	-2.0	13.3	6.6	7.4	-6.6	-10.0	nt	nt	nt
NC(=O)c1c(NC(=O)c2ccc(N3C(=O)CCC3=O)cc2)sc2c1CCCC2	9.2	17.1	-0.7	12.8	5.7	nt	nt	nt	nt
COc1ccc(NC(=S)NC(NC(=O)c2ccccc2Cl)C(Cl)(Cl)Cl)c([N+](=O)[O-])c1 (stereo unspecified)	10.7	19.0	16.7	2.2	15.6	22.8	nt	nt	nt
N/C(=N\OC(=O)c1ccc2c(c1)OCO2)c1cccc(Br)c1	92.5*	15.3	nt	78.2*	67.9*	-2.9	48.2*	95.8*	87.8*
O=C(CSc1ccccc1F)NCC1(N2CCCCC2)CCCCC1	-2.6	6.4	-2.9	11.1	16.4	nt	nt	nt	nt
COc1ccc(N2CCN(C(=O)c3cc(S(=O)(=O)N4CCCCCC4)ccc3OC)CC2)cc1	5.5	4.0	nt	19.8	21.0	nt	nt	nt	nt
COc1cc(N=Nc2ccc3ccccc3c2)ccc1O	3.6	33.6	109.9*	62.6*	40.7*	-5.8	13.1	nt	2.3
Cc1c(NC(=O)c2ccc([N+](=O)[O-])o2)cccc1-c1nc2ncccc2o1	47.5*	12.6	-15.4	52.7*	48.8*	28.2	47.8*	52.7*	63.5*
CCN(CC)C(=O)Cn1cc(C(=O)C(=O)NCc2ccccn2)c2ccccc21	5.9	22.7	0.8	-12.8	8.3	-0.9	nt	nt	nt
C=CCNC(=O)/C(C#N)=C/c1c(C)nn(-c2ccc(Cl)cc2)c1Cl	57.5*	16.4	66.4	56.0*	62.7*	3.0	59.1*	63.4*	65.8*
O=C(CSCc1cccc(Br)c1)N=Nc1c(O)[nH]c2ccccc12	34.5	10.8	nt	53.4*	45.2*	2.4	20.4	nt	59.3*
Cn1ccsc1=NC(=O)c1ccc([N+](=O)[O-])o1	-82.2	28.2	1.7	57.2*	50.1*	6.9	24.2	nt	57.5*
SMILES	TIM10 inh	NLRP3 yeast inh	PfHsp90 yeast 2	tim23-1 inh	tim10-1 inh	SKKanGAS inh	tim10-1 confirm	tim10 confirm	tim23-1 confirm
Cc1cc(C)n2nc(/C(C#N)=C/c3ccccn3)c(C#N)c2n1	51.1*	32.5	-1.0	51.9*	61.7*	4.0	58.0*	52.4*	75.4*
N#C/C(=C\c1cccc([N+](=O)[O-])c1)C(=O)NCc1cccnc1	37.8	8.2	-28.3	31.4	27.4	8.5	nt	nt	nt
CC(=O)Nc1cccc(NC(=O)CSc2nc(=O)n(Cc3ccncc3)c3c2CCC3)c1	-9.3	2.8	-8.3	-1.1	3.3	-1.6	nt	nt	nt
Fc1ccc(C2Nc3cccc4cccc(c34)N2)cc1	31.5	-2.7	20.6	56.7*	44.6*	12.6	29.9	nt	50.9*
CCC(Oc1ccccc1)C(=O)N(C)CC(=O)N(CC(C)C)c1c(N)n(CC(C)C)c(=O)[nH]c1=O (stereo unspecified)	6.2	7.0	nt	8.0	6.0	1.7	nt	nt	nt
Cc1ccc(NC(=O)/C(C#N)=C/c2ccccc2C(F)(F)F)cc1	30.0	5.4	-18.2	12.6	33.9	-3.2	nt	nt	nt
Cc1ccc(/C=C2\S/C(=N/S(=O)(=O)c3cccs3)NC2=O)cc1	11.0	3.5	-1.1	4.3	2.2	0.8	nt	nt	nt
COc1ccc(N2CCN(C(=O)C(=O)c3c(C)n(C)c4ccccc34)CC2)cc1	13.9	32.9	10.4	28.6	39.6	-2.9	nt	nt	nt
Cc1cccc(OCCCN2CCCCCC2)c1	2.9	13.0	-47.2	-31.4	1.6	-2.2	nt	nt	nt
Cc1ccccc1CC(=O)c1ccc(O)c(C)c1O	31.4	-3.8	10.2	61.3*	49.1*	-24.6	45.5*	nt	65.5*
COc1ccc2c3n(nc2c1)CCN=C3c1cc(Cl)c(N)c(Cl)c1	28.9	9.7	4.8	54.7*	42.0*	nt	18.2	nt	51.2*
O=C(CN1CC(c2ccccc2)CC1=O)N/N=C/c1cc(Br)ccc1O (stereo unspecified)	34.2	20.7	-17.3	56.1*	41.3*	79.1*	22.4	nt	50.3*
Cc1cc(C)nc(Sc2ccc(C=O)cc2[N+](=O)[O-])n1	11.2	0.9	-30.4	15.1	19.3	-8.6	nt	nt	nt
C=CCCC(=O)N1CCCC(Cc2cccc(Cl)c2)(C(=O)OCC)C1 (stereo unspecified)	6.0	4.1	15.7	24.4	10.8	-1.1	nt	nt	nt
CC[C@@]12C(=O)N(c3cccc(Cl)c3)C(=O)N1[C@H](c1ccc(Br)cc1)[C@@H]1C(=O)N(C(C)(C)C)C(=O)[C@@H]12	11.0	8.1	-4.9	19.6	14.2	5.5	nt	nt	nt
CC1=NN(c2ccc(Cl)cc2)C(=O)C1C(c1cccc(O)c1)c1c(C)[nH]n(-c2ccc(Cl)cc2)c1=O (stereo unspecified)	37.4	2.8	3.7	57.1*	48.0*	25.2	28.9	nt	51.4*
